This passage reports sensor-assay potency score (higher = more potent) results from the OligoGym collection.
Note: reference of the scale not given here.

One test deals with NCAPG2. Briefly: pooled miR-30 sensor sort-seq; sequence = guide strand. Conditions: shRNA.
Sequence AACATCTTTACACACAGTCAGG came in with a sensor-assay potency score (higher = more potent) of -1.69. The same measure, in the same setting: for TTGATGGTGAAAGTAACTCAGA the value was -1.15; for TATAATAACACATTCCAGTAGG, -0.388; for TTGCAAAAACTCTCCAACCAGC, -0.983.

For TTAGTCTCCAGACTCCTCCTTA, the sensor-assay potency score (higher = more potent) came to 0.238. On the same count and under the same terms, the same measure for TAGAACTCTGTAGTTTTCGTTC: -0.463. TTTACCTGCATTAATAACCAGG: the sensor-assay potency score (higher = more potent) was -0.888. With TTGTCGTGGAGACTGTATCTGA, the sensor-assay potency score (higher = more potent) is -0.323.

A further test addresses NCF1. The description is as above. Conditions: shRNA.
TTATGGAACTCGTAGATCTCGG yielded a sensor-assay potency score (higher = more potent) of -0.843.

The sequence TTGGTGCTCTCGCTGCAGCGGT came in with a sensor-assay potency score (higher = more potent) of -1.07. Turning to TTTTTTGTCTGGTTGTCCGTGG, the sensor-assay potency score (higher = more potent) is 0.905. Same read-out and setting: for TAGATCTCGGTGAAGCGCCGGT the value was 0.272. On the same count and under the same terms, the same measure for TTTGTCTGGTTGTCCGTGGGGA: 0.0821. Still for that read-out and setting: the same measure for TTTTGCAGGTACATGGACGGGA: 0.437. Sequence TTCATCTGACAGAACCACCAAC returned a sensor-assay potency score (higher = more potent) of -0.468.

TGGAACTCGTAGATCTCGGTGA yielded a sensor-assay potency score (higher = more potent) of 0.128.

As to TAAGGTTTTATGGAACTCGTAG, the sensor-assay potency score (higher = more potent) was determined as 0.251. AACATGTACACATAGTGCTGGC: the sensor-assay potency score (higher = more potent) was -0.578.

In turn, TTCCGCTTGGTGCTCTCGCTGC yielded a sensor-assay potency score (higher = more potent) of -1.

TCTGACAGAACCACCAACCGCT: the sensor-assay potency score (higher = more potent) came to 0.511.

Another test concerns the target NCR3. Described as above. Conditions: shRNA.
Sequence TTTGCCCTGGTAATAGACGGTG came in with a sensor-assay potency score (higher = more potent) of -0.728. Same read-out and setting: the same measure for TCTCGGAACCACGTGACGGAGC: -0.976; for TAGCTGAGGATGTTCTTTCTCC: -0.477; for ACTCTGCACACGTAGATGCTGG: -1.18. Still for that read-out and setting: the same measure for TTCTTTCTCCACCACCAGCCGA: -1.65; for TCTTTCTCCACCACCAGCCGAG: -1.09; for ATGTTCTTTCTCCACCACCAGC: -2.11. The same measure, in the same setting: the same measure for TATTGGGTGAATGACAGTGTTC: -1.59.

The sequence TGGAACCACCTCATCTCGGAAC showed a sensor-assay potency score (higher = more potent) of -1.16. Same read-out and setting: for AAGCTGACAGCATAGAATCCAG the value was -0.853. On the same count and under the same terms, the same measure for TTCCAGGTCAGACATTTGCCCT: -1.63; for TCCAGGTCAGACATTTGCCCTG: -1.34.

Another test has as its target NCSTN. The test is described as above. Conditions: shRNA.
TCGAGCTCGAAGAAATCGCTGC yielded a sensor-assay potency score (higher = more potent) of 0.0428.

As to AAGACAAACATGACATTGCGGG, the sensor-assay potency score (higher = more potent) was -0.588. TACTGTACAACATAAGTGGTGT came in with a sensor-assay potency score (higher = more potent) of 0.405.

As for TAGCATGCTCCACACATTGTAA, the sensor-assay potency score (higher = more potent) was -1.37. For TATATCTTCCTCTCCACTGAGT, the sensor-assay potency score (higher = more potent) was -0.425. The same measure, in the same setting: the same measure for TCAGCCTGAACTGTGTCGCTGA: 0.319.

Consider TTCCACTGTATTTCTCTGCAGT, for which the sensor-assay potency score (higher = more potent) was 0.342. Regarding TTAAACAGGAGCAAGAAGCTTC, the sensor-assay potency score (higher = more potent) is -0.218.
